Screening results deposited in PubChem BioAssay by National Center for Advancing Translational Sciences (NCATS).
Shown are actives, neighbours in structure and some others; about 3.6% of the full set was active somewhere.
IMPase Li inh: qHTS Assay for Identifying the Cell-Membrane Permeable IMPase Inhibitors: Potentiation with Lithium; CHO-M1 cells, IP1 TR-FRET (IP-One), carbachol + lithium; Potency, µM (highest dose often 59.4 µM), inactives show top-dose activity, negative = IMPase inhibition, actives largely listed as inhibitors; hit rate 0.35% among 210,000; AID 1457, 2008;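 also: IP1 builds up when IMPase is blocked and the TR-FRET signal falls; plate controls were basal vehicle for no effect and high inhibitor control for full effect; nearly all actives have a fitted effect of over 50% in size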
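IP1 accumulation measured by competitive TR-FRET in lysed CHO-M1 cells after 30 min compound exposure at 37C, with a small lithium addition to potentiate weak responses. Hill-equation AC50 from ratio and donor-channel data.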
NPSR antag: qHTS Assay for Antagonists of the Neuropeptide S Receptor: cAMP Signal Transduction; Q6W5P4; Potency, µM (highest dose often 38.3 µM), without a hit: at the top dose activity change, negative = inhibition, usual class: inhibitors; CHO-NPSR cells, cAMP TR-FRET, antagonist mode; hit rate 1% among 220,000; also: % is scaled to controls: 0 for no effect and ±100 for the full control effect; nearly all actives have a fitted effect of over 50% in size
Target sequence (Q6W5P4 whole entry, looked up): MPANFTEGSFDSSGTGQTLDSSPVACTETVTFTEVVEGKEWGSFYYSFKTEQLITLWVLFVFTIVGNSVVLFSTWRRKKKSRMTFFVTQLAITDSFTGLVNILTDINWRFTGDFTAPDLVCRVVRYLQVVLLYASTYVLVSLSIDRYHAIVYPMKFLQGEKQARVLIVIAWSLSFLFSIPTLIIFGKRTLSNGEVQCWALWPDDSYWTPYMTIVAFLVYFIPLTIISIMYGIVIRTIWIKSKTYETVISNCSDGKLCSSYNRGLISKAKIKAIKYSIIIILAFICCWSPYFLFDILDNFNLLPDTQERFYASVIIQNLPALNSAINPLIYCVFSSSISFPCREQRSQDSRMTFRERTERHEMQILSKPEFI
Epigenetic reg: Quantitative High-Throughput Screen for Regulators of Epigenetic Control; Potency, µM (top dose mostly 53.9 µM), inactives show top-dose GFP activation, usual class: activators; hit rate 0.2% among 280,000; AID 1865, 2009; murine LDR cells, GFP reporter derepression, 30 h; also: % of control where 0% means no effect; nearly all actives have a fitted effect of over 60% in size
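GFP-positive cell count by laser-scanning cytometry (objects 20–120 um) after 30 h, 37 C compound exposure of murine LDR cells; reporter is CMV-GFP integrated at a silenced locus, inducible by HDAC or DNMT inhibitors.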
GCN5L2 inh: qHTS Assay for Inhibitors of GCN5L2 | Histone acetyltransferase KAT2A (Homo sapiens), Q92830 | Potency, µM (top dose mostly 58.9 µM), without a hit: at the top dose activity change, negative = inhibition, actives largely listed as inhibitors | GCN5L2 HAT assay, ThioGlo1 CoA-SH fluorescence | hit rate 0.21% among 390,000; also: % is scaled to controls: 0 for no effect and ±100 for the full control effect
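Fluorescence readout, Ex340nm/Em540nm: ThioGlo1 (50uM final) reacts with free CoA thiol released as 20nM GCN5L2 acetylates H3(1-25) peptide (75uM) using acetyl-CoA (70uM). Compound and enzyme sat 15 min beforehand; 20 min room-temperature reaction.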
Sfp inh: qHTS Assay for Inhibitors of Bacillus subtilis Sfp phosphopantetheinyl transferase (PPTase) | Potency, µM, for inactives: largest response in the series, negative = inhibition, usual class: inhibitors | hit rate 3.5% among 310,000 | Biochemical Sfp PPTase activity, qHTS;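 also: the enzyme is Sfp with the accession as filed and its product quenches rhodamine fluorescence; 0% = enzyme reaction without inhibitor and -100% = no enzyme wells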
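Sfp 15 nM + cpd, 15 min RT; start w/ rhodamine-CoA 5 uM, BHQ-2-YbbR 12.5 uM (final); 50 mM Hepes pH 7.6, 10 mM MgCl2, 0.01% NP-40, 0.01% BSA; read 525/598 nm at 0 and 30 min.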
JMJD2E inh: qHTS Assay for Inhibitors of Human Jumonji Domain Containing 2E (JMJD2E) | Potency, µM (series often up to 57.1 µM), without a hit: top-dose activity change, negative = inhibition, most hits filed as inhibitors | JMJD2E catalytic domain, FDH-coupled NADH fluorescence (FDH is formaldehyde dehydrogenase) | Lysine-specific demethylase 4E (Homo sapiens), B2RXH2 | hit rate 1.6% among 230,000 | AID 2147, 2009; active = well fitted inhibition curve with a large enough effect, not every such curve was filed as active; inconclusive = small, poorly fitted or top-dose-only effect, or another doubt; inactive = no such curve, though single readings can be large or run the other way;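 also: 0% = wells with enzyme and -100% = buffer wells without enzyme; nearly all actives have a fitted effect of over 50% in size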
Target sequence (B2RXH2 1-337 limits assumed): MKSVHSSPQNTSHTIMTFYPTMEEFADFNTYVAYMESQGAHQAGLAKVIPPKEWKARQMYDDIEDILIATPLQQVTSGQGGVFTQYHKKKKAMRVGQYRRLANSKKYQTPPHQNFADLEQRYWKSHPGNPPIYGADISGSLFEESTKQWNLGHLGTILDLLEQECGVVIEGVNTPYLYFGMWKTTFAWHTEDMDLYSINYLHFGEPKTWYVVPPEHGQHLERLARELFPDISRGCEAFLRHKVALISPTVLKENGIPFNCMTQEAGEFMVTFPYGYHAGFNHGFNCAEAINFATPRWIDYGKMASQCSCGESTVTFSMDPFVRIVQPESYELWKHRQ
An asterisk follows results filed as active; ? = inconclusive; / = not tested or not shown; [ ] = dose if it differs, or a comment. Unless noted, calls follow the shape of the dose curve; as a rule, active = well fitted curve in the direction sought with a large enough effect; inconclusive = small, poorly fitted or top-dose-only effect, or another doubt; inactive = no such curve, though single readings can be large; an effect the other way counts as inactive or inconclusive. Potency is read from the fitted curve at half-maximal effect.

SMILES	IMPase Li inh	NPSR antag	Epigenetic reg	GCN5L2 inh	Sfp inh	JMJD2E inh
O=C1NN(c2ccc(Cl)c(Cl)c2)C(=O)/C1=C/c1cccc(OC(=O)c2cccs2)c1	28%[38.3 µM]	-19%[46.1 µM]	-1%	35µM*	?	4%
CC(C)(C)OC(=O)NCCc1n[nH]c(=S)o1	/	?	1%	-9%	79µM*	5%
COc1c(C)cccc1C(=O)NC(=S)Nc1cccc2nsnc12	-5%	7.9µM*	3%	2%	?	22%
CCCCCn1c(Sc2nc3ccccc3s2)nc2c1c(=O)[nH]c(=O)n2C	13µM*	-25%[46.1 µM]	4%	-1%	7%	-3%
Cc1nc(SCc2ccccc2F)c2oc3ccccc3c2n1	/	-26%	-1%	-1%	79µM*	4%
O=C(CCCN1C(=O)/C(=C\c2cccs2)SC1=S)NNC(=O)c1ccncc1	-2%	-5%	-2%	-10%	19%	11%
C[C@@]12CCC[C@H]1C1CC[C@H]3C[C@H](O)CC[C@]3(C)C1CC2 (stereo partly specified)	-2%	/	0%	-11%	26%	/
CCN(C(=O)CCc1nc(-c2ccc(C)cc2)no1)c1cc(C)ccc1C	/	/	0%	-6%	/	/
C[C@H](CCC(=O)NCC(=O)O)C1CC[C@H]2C3CC[C@@H]4C[C@H](O)CC[C@]4(C)C3C[C@H](O)[C@]12C (stereo partly specified)	1%	/	2%	-1%	7%	/
CC(=O)Nc1ccc(NC(=S)NC(=O)/C=C/c2ccco2)cc1	/	/	/	-10%	-28%	/
COC(=O)C1=C(O)/C(=C\c2cc(C)n(-c3ccccc3C)c2C)N=C1C	43%[38.3 µM]	-2%[46.1 µM]	-3%	-1%	45µM*	?
O=C(C1=C(O)C(=O)N(c2ncccn2)C1c1ccc(Cl)cc1)c1ccco1 (stereo unspecified)	13µM*	-2%[46.1 µM]	-3%	?	-5%	5%
CC1(C)CC(=O)C(C(C2=C(O)CC(C)(C)CC2=O)c2ccco2)C(=O)C1 (stereo unspecified)	-22%[38.3 µM]	-7%[46.1 µM]	0%	-15%	?	-18%
COCCCn1c(Cc2csc(Nc3cccc(Cl)c3)n2)nnc1SCC(=O)OC	-5%[38.3 µM]	-14%[46.1 µM]	-4%	-4%	25µM*	-5%
CCc1nc(SCC(=O)NC2CCCC2)c2oc3ccccc3c2n1	/	/	/	-5%	3%	/
O=C(Nc1cc(S(=O)(=O)N2CCOCC2)ccc1N1CCCCC1)c1cc(-c2ccccn2)nc2ccccc12	23%	-34%	9%	-8%	13µM*	?
Cc1ccc(S(=O)(=O)NCC(=O)OCC(=O)c2ccc(Br)s2)cc1	10µM*	23%[46.1 µM]	0%	-9%	-6%	-1%
Cc1ccc(NC(=O)CSc2nnc(-c3cnccn3)n2Cc2ccco2)cc1	18%[38.3 µM]	-5%[46.1 µM]	-1%	-8%	20µM*	-5%
C/C(=N\Nc1ccc(Cl)c(C(=O)O)c1)c1cccc2ccccc12	/	/	/	-20%	-10%	/
COc1cc(OC)cc(C(=O)N2CCN(Cc3cccc(F)c3)CC2)c1	7%[38.3 µM]	6%[46.1 µM]	2%	3%	-20%	?
C=CCn1c(-c2cc(-c3ccccc3)sc2N)n[nH]c1=S	/	15%	2%	-8%	79µM*	-17%
Cc1ccc(C)c(N2CCN(C(=O)c3ccc4nc(-c5ccco5)c(-c5ccco5)nc4c3)CC2)c1	17%[38.3 µM]	-24%[46.1 µM]	-1%	-12%	20µM*	?
Cc1ccc(S(=O)(=O)N2CCN(Cc3ccccc3Cl)CC2)cc1	/	/	-2%	-1%	/	/
O=C(OCc1cc(=O)n2c3c(sc2n1)CCCC3)c1cccc(NC(=O)c2ccccc2F)c1	/	/	0%	-9%	/	/
CO[C@H]1COC(=O)[C@H](C)NC(=O)C/C=C\[C@@H](C)[C@H](OC)COC(=O)C/C=C\[C@@H]1C	/	/	0%[10.1 µM]	/	5%	/
SMILES	IMPase Li inh	NPSR antag	Epigenetic reg	GCN5L2 inh	Sfp inh	JMJD2E inh
O=c1[nH]c(CSc2cccc[n+]2[O-])nc2ccccc12	/	?	3%	-6%	45µM*	1%
Cc1ccccc1C1C(C#N)=C2N=C(N)c3c(sc4c3CCCCC4)N2C2=C1C(=O)CCC2 (stereo unspecified)	-1%[38.3 µM]	-19%[46.1 µM]	?	-10%	50µM*	0%
CCN1/C(=C/C(C)=C/c2sc3ccccc3[n+]2CC)Sc2ccccc21	18%	?	-1%	-6%	32µM*	-13%
OC[C@H]1O[C@@H](O[C@@H]2OC=C[C@H]3[C@H](O)[C@@H]4O[C@]4(CO)[C@@H]23)[C@H](O)[C@@H](O)[C@@H]1O	/	/	/	47%	-1%	/
O=C(CSc1nnc(-c2cccnc2)n1Cc1ccco1)N1CCc2ccccc21	3%[38.3 µM]	-12%[46.1 µM]	5%	-6%	20µM*	-1%
CC(C)C(NC(=O)OCc1ccccc1)C(=O)OCC(=O)NCc1ccco1 (stereo unspecified)	2%	-15%[46.1 µM]	-1%	?	56µM*	2%
NC(=O)c1ccc(N2CCN(c3ccc(O)cc3)CC2)c([N+](=O)[O-])c1	5%	-1%	1%	0%	32µM*	-20%
CCOC(=O)C(C)Sc1nc2c(c(=O)[nH]c(=O)n2C)n1C/C=C(/C)Cl (stereo unspecified)	8%[38.3 µM]	-5%[46.1 µM]	-3%	-1%	22µM*	-7%
CCCCCCCCCCCCCCCCOCC(COP(=O)([O-])OCC[N+](C)(C)C)OC (stereo unspecified)	-25%	/	6%	13%	5%	0%
CCOc1ccc(-c2nc(C)c(C(C)=O)n2O)cc1	43%[38.3 µM]	-13%[46.1 µM]	-1%	0%	18µM*	?
CCN(CCNCC(O)COc1ccccc1C(C)C)c1cccc(C)c1 (stereo unspecified)	/	/	/	-3%	45µM*	/
CC(C(=O)Nc1cccc([N+](=O)[O-])c1)[n+]1ccccc1 (stereo unspecified)	5%	-15%	?	-7%	20µM*	10%
Cc1ccc(/C=C2\C(=O)Nc3ccccc32)o1	3%	2%	3%	5%	16µM*	2%
CC(C)CCC1CC(CSC(=N)N)OC1=O (stereo unspecified)	6%[38.3 µM]	-2%[46.1 µM]	-1%	/	-16%	2%
COC(=O)c1c(SC)nc2ccccc2c1OCc1cccc(C)c1	/	/	1%	-11%	/	/
O=C(O)Cc1sc(-c2cccnc2)nc1-c1ccc(Br)cc1	-16%	-29%	-1%	-2%	-2%	?
CC(O)(c1ccc(Cl)cc1)c1ccc(Cl)cc1	/	/	/	3%	3%	/
COc1ccc2c(c1)O[C@@H](c1cccc(C(F)(F)F)c1)[C@H](OC(=O)N[C@H](C)C1CCCCC1)C2=O	8%	/	1%	/	2%	4%
CCCn1c(C2CCCN2c2nc(-c3ccc(C)cc3)cs2)nc2ccccc21 (stereo unspecified)	/	/	/	-4%	50µM*	/
Cc1cccc(-n2c(-c3ccco3)n[nH]c2=S)c1	?	-28%	3%	-5%	-15%	?
S=c1nc(-c2ccc(Cl)cc2)[nH][nH]1	/	-3%	0%	-7%	45µM*	?
COc1ccc(-c2noc(-c3cccc(Cl)c3)n2)cc1OC	5%	0%	0%	-1%	5%	-7%
COc1ccc(CN2C(=O)Cc3c2nc(N)c2c(N)nc(N4CCCCC4)c(C#N)c32)cc1	1%	-5%	0%	-10%	-10%	14µM*
CCCCC[C@H](O)/C=C/C=C\C/C=C\C/C=C\CCCC(=O)O	-12%	/	2%	5%	10%	-10%
